NPR1 antag: human Npr1 receptor antagonism | Potency, µM (doses to about 46.3 µM), without a hit: at the top dose activity change, negative = inhibition, actives largely listed as inhibitors | 1.6% of 76,000 active | HEK293 hNpr1 GloSensor cGMP, ANP-stimulated luminescence | P16066 | AID 1347048; calls by dose curve; further: nearly all actives have a fitted effect of over 60% in size
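Compound pre-incubated 30 min at room temperature on GloSensor-loaded HEK293 cells stably carrying hNpr1 and the pGS-40F cGMP biosensor. Stimulation uses hNppA at 0.1 nM final; luminescence is taken at baseline and 20 min post-agonist.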
HEK cytotox: cytotoxic compounds in HEK 293 cells; HEK 293 viability, ATP luminescence (CellTiter-Glo), 48-72 h; Potency, µM (highest dose often 115 µM), for inactives: top-dose activity change, negative = cytotoxicity, actives largely listed as inhibitors; 6.6% of 94,000 active; AID 1345083; further: nearly all actives have a fitted effect of over 60% in size
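Pintool-delivered compounds were incubated with HEK 293 cells (250 cells/well) at 37 degree Celsius for 48 or 72 hr. ATP-dependent luminescence (CellTiter-Glo) then reported remaining viable cells.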
Luciferase inh: Photinus pyralis luciferase inhibition; P08659; purified P. pyralis luciferase, luminescence, biochemical; Potency, µM (highest dose often 115 µM), usual class: inhibitors; 2.5% of 76,000 active; AID 1347043; further: nearly all actives have a fitted effect of over 65% in size
Target sequence (P08659 whole entry, looked up): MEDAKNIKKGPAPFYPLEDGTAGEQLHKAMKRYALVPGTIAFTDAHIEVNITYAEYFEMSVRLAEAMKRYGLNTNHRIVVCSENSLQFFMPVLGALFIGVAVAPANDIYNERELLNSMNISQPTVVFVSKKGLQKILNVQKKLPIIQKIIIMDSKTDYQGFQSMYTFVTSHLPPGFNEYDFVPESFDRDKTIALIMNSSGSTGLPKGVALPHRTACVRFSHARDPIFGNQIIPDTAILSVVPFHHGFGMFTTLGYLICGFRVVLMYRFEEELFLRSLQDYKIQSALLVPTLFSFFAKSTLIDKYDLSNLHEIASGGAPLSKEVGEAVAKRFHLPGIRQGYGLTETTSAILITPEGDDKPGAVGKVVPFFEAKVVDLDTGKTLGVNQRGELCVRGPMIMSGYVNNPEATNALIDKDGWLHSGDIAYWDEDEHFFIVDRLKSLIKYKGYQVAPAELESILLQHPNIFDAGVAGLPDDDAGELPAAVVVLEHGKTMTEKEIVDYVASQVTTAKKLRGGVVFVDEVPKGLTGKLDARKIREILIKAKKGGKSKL
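FLuc 10nM, D-luciferin 10uM, ATP 10uM, Mg acetate 10mM, Tris acetate pH 7.5, Tween/BSA; cpd qHTS; enzyme added last; CCD luminescence.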
GPT2 inh: inhibitors of human GPT2 alanine aminotransferase; Q8TD30; Recombinant GPT2, coupled pyruvate oxidase/HRP Amplex Red fluorescence; 0.25% of 100,000 active; Potency, µM (titrated, usually from 57.7 µM), inactives show top-dose activity change, negative = inhibition, actives largely listed as inhibitors; further: nearly all actives have a fitted effect of over 60% in size
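GPT2 10ng/uL, a-KG 250uM, L-Ala 2mM, HEPES pH7.5 + 0.0001% Tween; 30 min RT. Then Amplex mix (PO/HRP/ThPP), 30 min RT dark, fluorescence. AOA 50uM used as positive control.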
NIH3T3 tox: kills NIH 3T3 cells; 4.3% of 94,000 active; NIH 3T3 viability, CellTiter-Glo ATP luminescence, 48-72 h; Potency, µM (series often up to 96.7 µM), for inactives: at the highest dose activity change, negative = cytotoxicity, actives largely listed as inhibitors; AID 1345082; further: nearly all actives have a fitted effect of over 55% in size
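Mouse fibroblast NIH 3T3 cells, 400 per well, received compound via pintool and were incubated for 48 or 72 hr prior to CellTiter-Glo ATP luminescence measurement.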
Active calls of the source: *; i = inactive; u = inconclusive; x = not tested or not shown; [ ] = another dose, or the depositor's remark. The list is not random: actives were taken first. Their share in the collection is about 10%. Unless noted, the call rests on the fitted dose curve; in most records, active means well fitted curve in the direction sought with a large enough effect; inconclusive means small, poorly fitted or top-dose-only effect, or another doubt; inactive means no such curve, though single readings can be large; an effect the other way counts as inactive or inconclusive. On the % scale 0 is the no-effect control and ±100 the full control effect; potency means the concentration at half of the fitted maximal effect.

SMILES	NPR1 antag	HEK cytotox	Luciferase inh	GPT2 inh	NIH3T3 tox
N#Cc1ccc(CNC(=O)[C@@H]2Cc3nc[nH]c3CN2Cc2ccc(C(F)(F)F)cc2)cc1	1%	-27%	i	i	-30%
CCOc1ccccc1CN1CCO[C@@H](COC)[C@@H]1c1ccccc1	x	40µM*	x	0%	-27%
O=C(Nc1ccc(Cl)cc1)N1CCN(c2nccc(Nc3ccccc3F)n2)CC1	x	28µM*	x	3%	u
O=C(NCc1cccc(Cl)c1)c1ccc2nnc(-c3cc(C(F)(F)F)cc(C(F)(F)F)c3)n2c1	x	14µM*	x	i	u
COc1cc(OC)cc(C(=O)NCCn2ccn3nc(-c4cccc(OC)c4)cc3c2=O)c1	-16%	-24%	18µM*	i	-24%
CC(=O)N1CCCC1C(=O)N1CCC2(CC1)CC(=O)Nc1ccccc1O2 (stereo not drawn)	x	-13%	x	i	-12%
Clc1ccc(-c2cnc3n2C[C@H](CNC2CCOCC2)OC3)cc1	-9%[70.6 µM]	u	i	u	89µM*
Cc1ccc(C(=O)N2CCC(CCC(=O)N3CCCCC3)CC2)cc1	2%	u	28µM*	-1%	-13%
COc1cccc(N2C(=O)NC(=NC3CCCCC3)C23CCCN(CCC(C)C)C3)c1 (stereo not drawn)	x	40µM*	x	0%	u
COC(=O)c1ccccc1Nc1nc(-c2ccccc2)no1	-9%	10%	14µM*	u	i
CCc1nc2c(c(-c3ccc(O)cc3)n1)CCN(C(=O)Cc1cccc(Cl)c1)CC2	x	-16%	x	i	-10%
O=C1NC(=NC2CCCC2)C2(CCN(CC3CC3)CC2)N1c1cc(F)cc(F)c1	x	2%	x	4%	32µM*
CC(C)(C)CC(=O)Nc1cnc(-c2cccc(Cl)c2)nc1	4µM*	35µM*	0.25µM*	i	32µM*
CC(C)Cc1cc(C(=O)NCc2nc(Cc3cccs3)no2)on1	4%	-9%	i	i	-15%
COc1ccc(C(=O)NC2CCN(c3cc(-c4cccs4)[nH]n3)CC2)cc1	0%	u	18µM*	-3%	u
CN(Cc1ccc(-c2ccccc2)cc1)C(=O)C(C)(C)C	-5%[70.6 µM]	63µM*	35µM*	i	u
O=C1COc2ccc(OCc3ccccc3)nc2CN1Cc1ccccc1F	u	u	i	i	100µM*
O=C1OCC(c2ccccc2)=C1Cc1ccccc1	x	x	x	i	x
COCCn1cc2c3c(cccc31)CN(C(=O)CCCc1ccccc1)CC2	-29%	u	i	i	u
O=C(Nc1ccc(Cl)cc1)c1nc2c(o1)CCN(Cc1cccc(O)c1)CC2	2µM*	32µM*	25µM*	-12%[88.5 µM]	u
Cc1noc2c(-c3cccc(CO)c3)cc(-c3cccc(C(F)(F)F)c3)nc12	-3%[70.6 µM]	45µM*	i	-6%[88.5 µM]	25µM*
COc1ccc(C(=O)N2CCC(n3c(C)cnc3-c3ccccc3)CC2)c(OC)c1	2%	u	i	-2%	-14%
Cc1ccccc1-c1cc(-c2c(C)noc2C)c2cncn2c1	-15%[70.6 µM]	45µM*	i	-18%[88.5 µM]	u
O=C(C[C@@H]1CCNC[C@@H]1Cc1cc(-c2ccc(F)cc2)on1)Nc1ccccc1	-14%[70.6 µM]	40µM*	i	-5%[88.5 µM]	35µM*
N[C@H]1CN(C(=O)c2ccc(N3CCCCC3)cc2)C[C@@H]1c1ccccc1	0%	u	i	i	u
SMILES	NPR1 antag	HEK cytotox	Luciferase inh	GPT2 inh	NIH3T3 tox
Cn1cc(-c2cc(=O)c3ccnc(NCc4ccc5c(c4)OCO5)c3o2)cn1	0%[70.6 µM]	u	u	5%[88.5 µM]	25µM*
CCOCC(=O)Nc1nn(-c2ccc(F)cc2)c2cccc(N3CCOC3=O)c12	-8%	u	35µM*	1%	-11%
COc1cccc(CNC(=O)N2CCC(c3cc(-c4cccc(OC)c4)n[nH]3)CC2)c1	u	u	i	i	u
COCC1CN(C2CCC2)CC12CCN(C(=O)c1ccc(F)cc1)CC2 (stereo not drawn)	-14%	u	i	-22%	-20%
O=C(NCCc1ccccc1F)c1ccc2oc(-c3ccccn3)nc2c1	x	-1%	x	i	-11%
O=C(c1cc(-c2cc(Cl)cc(Cl)c2)c2cccn2n1)N1CCOCC1	x	u	x	i	35µM*
CCc1ccc(CNC(=O)c2ccc3c(c2)N(CC)C2CCCCCN2C3=O)cc1 (stereo not drawn)	-8%	u	i	-4%	u
CN(C)c1cc(=O)c2ccnc(Nc3ccccn3)c2o1	8%[70.6 µM]	-25%[230 µM]	i	u	71µM*
O=S(=O)(c1ccc2c(c1)CCC2)N1CCCCC1c1nc(CCOCC2CC2)no1 (stereo not drawn)	-12%	40µM*	i	i	28µM*
CCN1CCCC(c2nc3ccc(F)cc3c(=O)[nH]2)C1 (stereo not drawn)	-2%[70.6 µM]	-1%[172 µM]	i	i	-9%[138 µM]
O=C(NC1CCCN(c2ccnc3ccnn23)C1)c1cc(F)ccc1Br (stereo not drawn)	x	-33%	x	i	u
Cc1nn(-c2ccc(C(C)C)cc2)c(C)c1[C@@H]1C=C[C@@H](NCc2ccc(F)cc2)C1	u	8.9µM*	22µM*	-6%[88.5 µM]	7.1µM*
CCc1nc2c(c(-c3ccc(Cl)cc3)n1)CN(Cc1ccccc1)CC2	-8%	18µM*	i	1%	10µM*
O=C(c1ccccc1)N1CCCN(Cc2ccc3c(c2)OCO3)c2ccccc21	-4%	35µM*	i	i	u
CC(CCc1ccccc1)NC(=O)c1ccc2nnc(C3CCOCC3)n2c1 (stereo not drawn)	x	-11%	x	x	-26%
CN1CCC(C(=O)N2Cc3ccccc3CC3(CCN(Cc4ccccn4)CC3)C2)CC1	x	-12%	x	0%	-14%
C=CCNC(=O)Cc1ccc(N(Cc2ccc(OC)cc2)C(=O)c2ccco2)cc1	-3%	u	i	-18%	-29%
COc1ccc(C(=O)NC2CCN(c3cc(-c4cccs4)[nH]n3)CC2)cc1OC	-15%	u	i	-2%	u
Cc1cc(C)cc(-c2ccc(CN3CCCC3C(=O)N3CCCCC3)cc2)c1 (stereo not drawn)	x	u	x	i	u
Cc1nn(-c2ccc(F)cc2)c(C)c1[C@@H]1C=C[C@@H](NC(=O)CC(C)(C)CC(=O)O)C1	-10%[70.6 µM]	-24%[172 µM]	i	4%[88.5 µM]	u

Screening results from PubChem BioAssay.
